Results from PubChem BioAssay AID571 (The Scripps Research Institute Molecular Screening Center, 2007).
About 640 (0.98%) of roughly 65,000 compounds were called active. The list comes from a sample in which actives are over-represented; it also holds similar structures and randomly drawn compounds. Values without a mark were called inactive.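 The calls were made as follows: active = inhibition above a set limit, the mean inhibition across every tested compound plus 3 SD (cut at about 29% in these data); inactive = the rest.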

target: 5-hydroxytryptamine receptor 1E (Homo sapiens) (UniProt P28566); assay: blockade of human serotonin 5HT1E receptor – cell-based, HTS, primary screen (AID 571); details: CHO 5-HT1E Ga15 NFAT-bla reporter, FRET, antagonist; at 6 µM; hits give high values;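 also: signal is the 460 over 535 nm emission ratio of beta-lactamase substrate; 0% = agonist plus DMSO wells and 100% = wells without agonist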
Sequence (P28566 whole entry, looked up): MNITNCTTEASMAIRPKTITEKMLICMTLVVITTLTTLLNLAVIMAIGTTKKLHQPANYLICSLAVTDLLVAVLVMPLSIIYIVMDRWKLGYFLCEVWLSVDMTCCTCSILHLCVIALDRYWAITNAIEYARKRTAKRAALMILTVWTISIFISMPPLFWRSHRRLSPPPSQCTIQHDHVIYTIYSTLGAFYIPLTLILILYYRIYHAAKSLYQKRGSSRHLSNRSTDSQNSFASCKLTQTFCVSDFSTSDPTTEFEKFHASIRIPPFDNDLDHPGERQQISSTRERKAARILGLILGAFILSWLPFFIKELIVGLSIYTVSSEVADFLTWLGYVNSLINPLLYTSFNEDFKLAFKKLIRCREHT

Compound | inhibition
CC(=O)C1C(c2ccc(Cl)cc2)NC(=O)NC1(O)C(F)(F)F (stereo unspecified) | 6.15%
COc1ccc(N(CC(=O)NC2CCCCCCC2)S(=O)(=O)c2c(C)nn(C)c2C)cc1 | -13.7%
Nc1nonc1-c1nc2ccccc2n1Cc1ccc(F)cc1 | 8.52%
Cc1cn(C2C=CC(CO)O2)c(=O)[nH]c1=O (stereo unspecified) | -4.28%
Cc1ccc(-n2ncc3c2ncn2nc(-c4ccco4)nc32)c(C)c1 | 40% (active)
CCCc1nc2ccccc2c(C(=O)OCc2nnc(-c3cc(OC)c(OC)c(OC)c3)o2)c1CC | 23%
Cc1noc(C)c1S(=O)(=O)N1CCCC(C(=O)Nc2nccs2)C1 (stereo unspecified) | 6.69%
COc1ccccc1N1CCN(C(=O)CN(Cc2ccc(Cl)cc2)S(C)(=O)=O)CC1 | -2.25%
CC1CC(C)CN(CC(=O)Nc2ccc(S(N)(=O)=O)cc2)C1 (stereo unspecified) | -5.33%
COCCNC(=O)C(c1ccc(C)o1)N(Cc1cccs1)C(=O)c1snc(C(N)=O)c1N (stereo unspecified) | -3.57%
Cc1cc(NC(=O)c2cc(-c3cccs3)on2)nn1Cc1ccc(Cl)cc1 | -7.29%
C/C(CC(O)(/C=N/O)c1ccccc1)=N\O (stereo unspecified) | 1.85%
C=CCN(CC=C)C(=O)CN1C(=O)c2ccccc2C1=O | 1.46%
CCc1nc(Nc2ccc3nccnc3c2)c2oc3ccccc3c2n1 | 51.6% (active)
CCSc1nc(C)nc2c1oc1ccccc12 | 10.3%
Cn1c(=O)[nH]c(=O)c2c1nc(N1CCN(CCO)CC1)n2CCSc1nc2ccccc2s1 | -9.93%
O=C(Nc1cccc(F)c1)c1ccc(S(=O)(=O)N2CCCC2)cc1 | -2.92%
CCOc1ccc(NC(=O)Nc2cc(C)on2)cc1 | -2.74%
N=c1n(Cc2ccc(Cl)cc2)c2ccccc2n1CC(O)c1ccco1 (stereo unspecified) | -1.68%
CC(C)OCCCNc1ncnc2c1[nH]c1ccc(F)cc12 | 35% (active)
O=C(CNS(=O)(=O)c1cccc(C(F)(F)F)c1)Nc1ccccc1F | -3.72%
COc1ccc(NC2CC(=O)N(C)C2=O)cc1 (stereo unspecified) | -0.34%
Oc1ccc2nc(Cc3ccccc3)[nH]c2c1 | -16.1%

Compound | inhibition
Cc1cccc(Cn2c(SCCO)nc3c2c(=O)n(C)c(=O)n3C)c1 | -1.41%
Cc1ccc(-n2ncc3c(N4CCN(c5ccc(F)cc5)CC4)ncnc32)c(C)c1 | 5.14%
CC1CCCC(C)N1CCCNC(=O)c1cc2c(=O)n(C)c3ccccc3c2n1C (stereo unspecified) | -8.37%
CCOC(=O)C1CCCN(C(=O)c2cncc(Br)c2)C1 (stereo unspecified) | 3.85%
CCCCNC(=O)CSc1nccn1Cc1ccccc1 | 3.33%
Cc1noc(C)c1S(=O)(=O)NCCc1ccc(S(N)(=O)=O)cc1 | -6.61%
CCn1c(=O)cc(OCC(=O)NCCCN2CCN(c3cccc(Cl)c3)CC2)c2ccccc21 | -1.38%
CCC(=O)Nc1ccc(C(=O)CSc2nnc(CNc3ccc(Cl)cc3)o2)cc1OC | 1.52%
O=C(CC1CCCCC1)Nc1c2c(nn1-c1ccc(F)cc1)CS(=O)(=O)C2 | 3.57%
OCc1n[nH]c(CO)n1 | 6.12%
Cc1ccccc1NC(=O)c1cc(S(=O)(=O)N2CCOCC2)cs1 | -6.32%
CSc1sc(C)cc1C1C(C#N)=C(N)N(c2cccnc2)C2=C1C(=O)CCC2 (stereo unspecified) | 24.6%
Cc1nc2cc(-c3ccc(F)cc3)nn2c(N2CCOCC2)c1C | -1.31%
CCCCC(=O)Nc1ccc2c(c1)C(=O)NC2=O | 44% (active)
CCCOc1ccccc1C1CC(=O)Nc2cc3c(cc21)OCO3 (stereo unspecified) | 52.8% (active)
O=C(Nc1cc(C(F)(F)F)ccc1Cl)c1cc(C2CC2)on1 | -9.73%
COC(=O)Cc1nc2ccccc2[nH]1 | -1.34%
CCC1(C)Cc2c(sc3nc4n(c(=O)c23)CCCS4)CO1 (stereo unspecified) | 7.47%
O=C(CN1C(=O)COc2ccccc21)Nc1ccc(F)cc1 | 6.81%
CCN(CC(=O)NCc1cccs1)c1nnnn1-c1ccccc1 | 28.8% (active)
Cc1nn(Cc2ccc(Cl)c(Cl)c2)c(C)c1NC(=O)c1cc(C2CC2)on1 | 34.3% (active)
COc1ccc(CCNS(=O)(=O)c2ccc(C(=O)NCc3ccco3)cc2)cc1OC | -13.4%
C/C(=C\C(=O)c1cccnc1)Nc1ccc(C)c(C)c1 | -0.61%

Compound | inhibition
COc1ccc(-c2ccc(Nc3ccc(S(=O)(=O)N4CCCC4)cc3)nn2)cc1OC | 20.8%
CCC(=O)N(Cc1cc2cc(OC)ccc2[nH]c1=O)c1ccccc1C | 15.6%
Cc1ccccc1-n1c(SCC(=O)NCc2cccs2)nnc1-c1ccncc1 | -6.81%
O=C(CN1CCN(S(=O)(=O)c2ccc(F)cc2)CC1)Nc1ccccc1F | 2.85%
O=C(Cn1c(=S)nc2ccccn21)N1CCc2ccccc2C1 | -1.67%
Cc1ccccc1NC(=O)Cc1nnc(SCC(=O)N2CCN(c3ccccc3)CC2)n1C | 2.63%
Cc1ccc(S(=O)(=O)n2nc(OC(=O)C(C)(C)C)cc2N)cc1 | -1.76%
Cc1ccc(C(c2nnnn2C(C)(C)C)N2CCc3ccccc3C2)cc1 (stereo unspecified) | -3.9%
CCn1c(Cc2ccccc2)nnc1SCC(=O)Nc1ccccc1 | -6.68%
CC(C)c1nc(N2CCOCC2)c(C#N)c2c1COC(C)(C)C2 | 10.4%
COc1cc(OC)c(C(=O)Nc2ccc(N(C)C)cc2)cc1OC | -7.5%
COc1ccccc1N(C(=O)Cn1nnc2ccccc21)C(C(=O)NCc1ccco1)c1ccc(C)o1 (stereo unspecified) | 12.3%
CN=C1SC(C(=O)O)CC(=O)N1C (stereo unspecified) | 1.76%
COCCNC(=O)C(C#N)c1nc2ccccc2nc1N1CCN(Cc2ccc3c(c2)OCO3)CC1 (stereo unspecified) | 2.9%
COc1ccc(C(=O)NCCc2ccc(S(N)(=O)=O)cc2)cc1OC | 12.5%
O=C(CSc1nnc(-c2ccncc2)n1C1CCCCC1)Nc1ccccc1 | -9.37%
COc1ccccc1-n1nnnc1S(=O)(=O)Cc1ccc(Cl)cc1 | 29.9% (active)
Cc1nnc(SCc2cc(=O)[nH]c(N3CCN(Cc4ccccc4)CC3)n2)s1 | -7.09%
CCOc1ccccc1NC(=O)C1CCC(CNc2c(N3CCOCC3)c(=O)c2=O)CC1 (stereo unspecified) | -7.97%
COc1ccc(CCn2c(NCCCN3CCOCC3)nc3c2c(=O)[nH]c(=O)n3C)cc1 | -6.49%
COC(=O)c1ccc(NC(=O)CSc2nnc(Cc3cccn3C)n2-c2ccc(F)cc2)cc1 | -7.1%
Cc1cc(C)n(-c2ccc(Cl)c(C(=O)O)n2)n1 | 4.5%
CCC(C)NC(=O)N[C@@H](CCSC)C(=O)O (stereo partly specified) | -2.48%

Compound | inhibition
CC[C@]1(O)C[C@@H]2CN(CCc3c([nH]c4ccccc34)[C@@](C(=O)OC)(c3cc4c(cc3OC)N(C)[C@H]3[C@@](O)(C(=O)OC)[C@H](OC(C)=O)[C@]5(CC)C=CCN6CC[C@]43[C@@H]65)C2)C1 | 73.5% (active)
CCOC(=O)c1cnc(-n2nc(C)cc2C)nc1Nc1cccc(C(C)=O)c1 | -0.9%
CCOc1ccc(Nc2oc(Cc3ccccc3)nc2C#N)cc1 | -1.52%
CC[C@H]1CN2CCc3cc(OC)c(OC)cc3[C@@H]2C[C@@H]1C[C@H]1NCCc2cc(OC)c(OC)cc21 | 92.4% (active)
Nc1ccc(-c2nnc(-c3ccc(-c4ccccc4)cc3)o2)cc1 | -0.45%
COC(=O)c1ccc(NC(=O)CSc2nnc(-c3ccncc3)n2C)cc1 | -4.91%
CCOC(=O)c1cc(-c2nnc(-c3cc(OC)c(OC)c(OC)c3)o2)c(C)nc1C | -9.6%
COc1cc(-c2nnc(Cn3cc(C(F)(F)F)ccc3=O)o2)cc(OC)c1OC | 29% (active)
COc1ccc(-c2cc(C(F)(F)F)nc(S(C)(=O)=O)n2)cc1OC | 70.8% (active)
O=c1c2ccccc2nc(CSc2nnnn2-c2ccccc2)n1-c1ccccc1 | -9.14%
CC(=O)NCCc1ccc(S(=O)(=O)N(C)C2CCS(=O)(=O)C2)cc1 (stereo unspecified) | -8.57%
COc1cccc(-c2nc(S(=O)(=O)c3ccccc3)c(N3CCOCC3)o2)c1 | 19.7%
O=C(CN1C(=O)CSc2ncccc21)N1CCOCC1 | 16.6%
COC(=O)C1(S(=O)(=O)C2(C(=O)OC)CCCC2)CCCC1 | -13%
COC(=O)c1ccccc1NC(=O)Cn1nc(C(F)(F)F)c2c1CCC2 | -3.25%
Cn1cnc2c1c(=O)n(Cc1c(Cl)cccc1Cl)c(=O)n2C | 5.12%
COc1cc2c(cc1OC)C(c1ccc(C)o1)CC(=O)N2 (stereo unspecified) | 11.3%
C=CCn1c(COc2ccccc2C)nnc1SCC(=O)O | 10.3%
N#Cc1nc(-c2ccc(OCc3ccccc3)cc2)oc1NCCCN1CCOCC1 | 0.01%
COc1ccc(S(=O)(=O)NC(CC(=O)NCc2ccccc2OC)c2ccco2)cc1 (stereo unspecified) | -1.55%
CCCCC(=O)Nc1ccc2c(c1)OCCO2 | -10.5%
COc1cccc(-c2cc3nc4c(c(N5CCC6(CC5)OCCO6)n3n2)CCCC4)c1 | 28.7% (active)
CSc1nnc(CNC(=O)c2ccccc2)n1-c1ccc(F)cc1 | 4.06%

Compound | inhibition
CC(=O)NC(C)(C)C1CC=C(C)/C(=N\O)C1 (stereo unspecified) | 6.93%
O=C(c1cnn2ccccc12)N1CCc2ccccc21 | -4.32%
CN(C)c1nc(N)nc(CSc2nnnn2-c2cccc3ccccc23)n1 | 30.2% (active)
COc1cc(C(=O)N(Cc2ccc(N(C)C)cc2)C2CCS(=O)(=O)C2)cc(OC)c1OC (stereo unspecified) | -0.54%
C[C@H](NC(=O)OC(C)(C)C)c1nnc(SCC(N)=O)o1 | -6.77%
O=C(CN1CCN(S(=O)(=O)/C=C/c2ccccc2)CC1)NC(=O)NCc1ccco1 | 4.51%
Cc1cc(C(=O)OCC(=O)c2c(N)n(C)c(=O)n(C)c2=O)c(C)o1 | -2.61%
Fc1ccc2nc(N3CCCCC3)sc2c1 | 1.55%
COc1ccc(OC)c(N=Cc2c(O)[nH]c3ccccc23)c1 | 39.8% (active)
Cc1cccc(-n2nc3c(c2NC(=O)c2ccc(Br)o2)CSC3)c1C | -0.62%
CCOc1ccc(N2C(=O)CC(N(O)c3ccccc3)C2=O)cc1 (stereo unspecified) | -13.5%
COc1cc(N=Cc2c(O)[nH]c3ccccc23)cc(OC)c1OC | 4.31%
Cc1c(C(=O)NCCN2CCOCC2)sc2nc(-c3ccc(F)cc3)cn12 | -2.05%
CC1(C)Oc2ccc3ccc(=O)oc3c2/C(=C/NCCO)C1=O | -8.4%
CCOc1cc(CN2CCN(C(=O)CC(C)C)CC2)ccc1OC | -2.34%
c1ccc(-c2oc3ncnc(N4CCOCC4)c3c2-c2ccccc2)cc1 | -16.4%
CCOCCN(C=O)c1cccc(OC)c1 | -9.77%
CCOc1ccccc1C1CC(c2ccc(Cl)cc2)Nc2nc(N)nn21 (stereo unspecified) | 4.62%
CCOC(=O)c1sc(NC(=O)CSc2ncccn2)c(C#N)c1C | -1.65%
